Test results from PubChem BioAssay AID1159580 (chemical genetic matrix, 2015).
Among all 5,500 compounds or so, about 2,000 (36%) were called active. About 18% were inconclusive and are not listed. Rule as the data show it: active = normalized growth mostly below about 0.91 (no sharp cut-off); inconclusive = no clear call, values can overlap the other calls; inactive = mostly above about 0.92. This is one part of the list.

Assay: chemical genetic growth profiling, strain panel (AID 1159580);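 also: tested at 20 µM; growth read once vehicle control cultures reached saturation at 30 °C; 1 = growth at the plate median or of vehicle wells; lower values mean less growth of the strain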
Conditions: S. cerevisiae deletion strains, growth OD
[1] = locus YAR019C, strain CDC15, hits give low values
[2] = locus YBL105C, strain PKC1, hits give low values
[3] = locus YBR135W, strain CKS1, hits give low values
[4] = locus YBR136W, strain MEC1, hits give low values
[5] = locus YBR160W, strain CDC28, hits give low values
[6] = locus YDL017W, strain CDC7, hits give low values
[7] = locus YDL028C, strain MPS1, hits give low values
[8] = locus YDL101C, strain DUN1, hits give low values
[9] = locus YDL108W, strain KIN28, hits give low values
[10] = locus YDL132W, strain cdc53, hits give low values
[11] = locus YDL214C, strain PRR2, hits give low values
[12] = locus YDR052C, strain DBF4, hits give low values
[13] = locus YDR054C, strain cdc34, hits give low values
[14] = locus YDR226W, strain ADK1, hits give low values
[15] = locus YDR477W, strain SNF1, hits give low values
[16] = locus YER123W, strain YCK3, hits give low values
[17] = locus YER133W, strain GLC7, hits give low values
[18] = locus YFL009W, strain cdc4, hits give low values
[19] = locus YFL029C, strain CAK1, hits give low values
[20] = locus YFR003C, strain YPI1, hits give low values
[21] = locus YFR019W, strain FAB1, hits give low values
[22] = locus YFR028C, strain CDC14, hits give low values
[23] = locus YGR040W, strain KSS1, hits give low values
[24] = locus YGR052W, strain FMP48, hits give low values
[25] = locus YGR092W, strain DBF2, hits give low values
[26] = locus YHR030C, strain SLT2, hits give low values
[27] = locus YHR079C, strain IRE1, hits give low values
[28] = locus YHR082C, strain KSP1, hits give low values
[29] = locus YHR205W, strain SCH9, hits give low values
[30] = locus YIL147C, strain SLN1, hits give low values
[31] = locus YJL095W, strain BCK1, hits give low values
[32] = locus YJL128C, strain PBS2, hits give low values
[33] = locus YJL157C, strain FAR1, hits give low values
[34] = locus YJR016C, strain ILV3, hits give low values
[35] = locus YJR066W, strain TOR1 (second series), hits give low values
[36] = locus YJR066W, strain TOR1, hits give low values
[37] = locus YKL048C, strain ELM1, hits give low values
[38] = locus YKL067W, strain YNK1, hits give low values
[39] = locus YKL101W, strain HSL1, hits give low values
[40] = locus YKL193C, strain SDS22, hits give low values
[41] = locus YKL203C, strain TOR2, hits give low values
[42] = locus YLR113W, strain HOG1, hits give low values
[43] = locus YLR133W, strain CKI1, hits give low values
[44] = locus YLR403W, strain SFP1, hits give low values
[45] = locus YML070W, strain DAK1, hits give low values
[46] = locus YMR001C, strain CDC5, hits give low values
[47] = locus YMR205C, strain PFK2 (second series), hits give low values
[48] = locus YMR277W, strain FCP1, hits give low values
[49] = locus YNL006W, strain LST8, hits give low values
[50] = locus YNL020C, strain ARK1, hits give low values
[51] = locus YNL161W, strain CBK1, hits give low values
[52] = locus YNL183C, strain NPR1, hits give low values
[53] = locus YNL207W, strain RIO2, hits give low values
[54] = locus YNL222W, strain SSU72, hits give low values
[55] = locus YNL307C, strain MCK1 (second series), hits give low values
[56] = locus YOL078W, strain AVO1, hits give low values
[57] = locus YOL136C, strain PFK27, hits give low values
[58] = locus YOR061W, strain CKA2, hits give low values
[59] = locus YOR119C, strain RIO1, hits give low values
[60] = locus YOR231W, strain MKK1, hits give low values
[61] = locus YOR329C, strain SCD5, hits give low values
[62] = locus YPL031C, strain PHO85, hits give low values
[63] = locus YPL153C, strain RAD53, hits give low values
[64] = locus YPL204W, strain HRR25, hits give low values
[65] = locus YPL209C, strain IPL1, hits give low values
[66] = locus YPL256C, strain CLN2, hits give low values
[67] = locus YPR025C, strain CCL1, hits give low values
[68] = locus YPR106W, strain ISR1, hits give low values
[69] = locus YPR111W, strain DBF20, hits give low values
[70] = strain NNK1, hits give low values
[71] = strain TSCII, hits give low values

Measured: normalized growth

COc1cc(NC(=S)NC(=O)c2ccccc2)c(OC)cc1Cl
inactive: [1] 0.985 | [2] 0.995 | [3] 0.99 | [4] 0.99 | [5] 0.997 | [6] 0.998 | [7] 0.988 | [8] 0.998 | [9] 0.981 | [10] 1 | [11] 0.962 | [12] 0.996 | [13] 0.994 | [14] 0.996 | [15] 0.973 | [16] 0.963 | [17] 0.986 | [18] 0.994 | [19] 0.98 | [20] 0.998 | [21] 0.974 | [22] 1 | [23] 0.963 | [24] 1.04 | [25] 0.989 | [26] 0.949 | [27] 0.979 | [28] 1 | [29] 0.9 | [30] 0.993 | [31] 0.961 | [32] 0.971 | [33] 0.989 | [34] 1 | [35] 0.951 | [36] 0.997 | [37] 0.981 | [38] 0.974 | [39] 0.939 | [40] 1 | [41] 1.05 | [42] 0.91 | [43] 0.968 | [44] 0.941 | [45] 0.957 | [46] 0.995 | [47] 0.977 | [48] 1 | [49] 0.991 | [50] 0.977 | [51] 1 | [52] 0.981 | [53] 1 | [54] 0.992 | [55] 0.968 | [56] 0.999 | [57] 0.968 | [58] 0.953 | [59] 0.983 | [60] 0.962 | [61] 0.996 | [62] 0.971 | [63] 0.966 | [64] 0.986 | [65] 0.995 | [66] 0.959 | [67] 0.998 | [68] 0.989 | [69] 0.986 | [70] 0.981 | [71] 1

COc1cc(NC(=S)NNS(=O)(=O)c2ccc(C)cc2)c(OC)cc1Cl
active: [42] 0.849
inactive: [1] 0.982 | [2] 0.974 | [3] 0.978 | [4] 0.971 | [5] 0.984 | [6] 0.984 | [7] 0.982 | [8] 0.976 | [9] 0.984 | [10] 0.974 | [11] 0.939 | [12] 0.986 | [13] 0.949 | [14] 0.974 | [15] 0.933 | [16] 0.921 | [17] 0.953 | [18] 0.982 | [19] 0.976 | [20] 0.985 | [21] 0.955 | [22] 0.968 | [23] 0.942 | [24] 1.06 | [25] 1.01 | [26] 0.858 | [27] 0.997 | [28] 1.02 | [29] 0.961 | [30] 0.986 | [31] 0.927 | [32] 0.966 | [33] 0.975 | [34] 0.977 | [35] 0.955 | [36] 0.97 | [37] 0.953 | [38] 0.94 | [39] 0.935 | [40] 0.97 | [41] 1 | [43] 0.947 | [44] 0.959 | [45] 0.942 | [46] 0.979 | [47] 0.947 | [48] 0.963 | [49] 0.986 | [50] 0.96 | [51] 0.984 | [52] 0.939 | [53] 0.981 | [54] 0.973 | [55] 0.941 | [56] 0.971 | [57] 0.929 | [58] 0.967 | [59] 1.05 | [60] 0.994 | [61] 0.984 | [62] 0.95 | [63] 0.95 | [64] 0.92 | [65] 0.972 | [66] 0.886 | [67] 0.972 | [68] 0.977 | [69] 0.951 | [70] 0.972 | [71] 0.98

COc1cc(NC(=S)N(C)C)c(OC)cc1Cl
inactive: [1] 0.984 | [2] 0.987 | [3] 0.996 | [4] 0.977 | [5] 0.991 | [6] 0.985 | [7] 0.987 | [8] 0.991 | [9] 0.996 | [10] 0.999 | [11] 0.984 | [12] 0.992 | [13] 0.983 | [14] 0.987 | [15] 0.979 | [16] 0.978 | [17] 0.99 | [18] 0.99 | [19] 0.983 | [20] 0.99 | [21] 0.971 | [22] 0.995 | [23] 0.974 | [24] 1.07 | [25] 0.992 | [26] 0.977 | [27] 0.984 | [28] 1.03 | [29] 0.963 | [30] 0.984 | [31] 0.982 | [32] 0.976 | [33] 0.997 | [34] 0.993 | [35] 0.967 | [36] 1 | [37] 0.991 | [38] 0.991 | [39] 0.971 | [40] 0.986 | [41] 1.03 | [42] 0.932 | [43] 0.987 | [44] 0.986 | [45] 0.974 | [46] 0.985 | [47] 0.988 | [48] 0.997 | [49] 0.984 | [50] 0.991 | [51] 0.982 | [52] 0.968 | [53] 0.987 | [54] 0.992 | [55] 1 | [56] 0.991 | [57] 0.984 | [58] 0.996 | [59] 1.01 | [60] 0.968 | [61] 0.984 | [62] 0.976 | [63] 0.97 | [64] 0.991 | [65] 0.988 | [66] 0.948 | [67] 0.999 | [68] 0.993 | [69] 0.996 | [70] 1 | [71] 0.989
